Molecules are shown by their SMILES.

In this experiment the target is Huntingtin (Homo sapiens) (UniProt P42858). Description: Quantitative High-Throughput Multiplex Assay to Identify Dual Action Probes in a Cell Model of Huntington: Summary. [Related pubchem assays (depositor defined):AID1471, AID1688, AID2669, AID2672, AID2673, AID2713]. The format is functional.
Chain of Huntingtin (Homo sapiens) (P42858 whole entry): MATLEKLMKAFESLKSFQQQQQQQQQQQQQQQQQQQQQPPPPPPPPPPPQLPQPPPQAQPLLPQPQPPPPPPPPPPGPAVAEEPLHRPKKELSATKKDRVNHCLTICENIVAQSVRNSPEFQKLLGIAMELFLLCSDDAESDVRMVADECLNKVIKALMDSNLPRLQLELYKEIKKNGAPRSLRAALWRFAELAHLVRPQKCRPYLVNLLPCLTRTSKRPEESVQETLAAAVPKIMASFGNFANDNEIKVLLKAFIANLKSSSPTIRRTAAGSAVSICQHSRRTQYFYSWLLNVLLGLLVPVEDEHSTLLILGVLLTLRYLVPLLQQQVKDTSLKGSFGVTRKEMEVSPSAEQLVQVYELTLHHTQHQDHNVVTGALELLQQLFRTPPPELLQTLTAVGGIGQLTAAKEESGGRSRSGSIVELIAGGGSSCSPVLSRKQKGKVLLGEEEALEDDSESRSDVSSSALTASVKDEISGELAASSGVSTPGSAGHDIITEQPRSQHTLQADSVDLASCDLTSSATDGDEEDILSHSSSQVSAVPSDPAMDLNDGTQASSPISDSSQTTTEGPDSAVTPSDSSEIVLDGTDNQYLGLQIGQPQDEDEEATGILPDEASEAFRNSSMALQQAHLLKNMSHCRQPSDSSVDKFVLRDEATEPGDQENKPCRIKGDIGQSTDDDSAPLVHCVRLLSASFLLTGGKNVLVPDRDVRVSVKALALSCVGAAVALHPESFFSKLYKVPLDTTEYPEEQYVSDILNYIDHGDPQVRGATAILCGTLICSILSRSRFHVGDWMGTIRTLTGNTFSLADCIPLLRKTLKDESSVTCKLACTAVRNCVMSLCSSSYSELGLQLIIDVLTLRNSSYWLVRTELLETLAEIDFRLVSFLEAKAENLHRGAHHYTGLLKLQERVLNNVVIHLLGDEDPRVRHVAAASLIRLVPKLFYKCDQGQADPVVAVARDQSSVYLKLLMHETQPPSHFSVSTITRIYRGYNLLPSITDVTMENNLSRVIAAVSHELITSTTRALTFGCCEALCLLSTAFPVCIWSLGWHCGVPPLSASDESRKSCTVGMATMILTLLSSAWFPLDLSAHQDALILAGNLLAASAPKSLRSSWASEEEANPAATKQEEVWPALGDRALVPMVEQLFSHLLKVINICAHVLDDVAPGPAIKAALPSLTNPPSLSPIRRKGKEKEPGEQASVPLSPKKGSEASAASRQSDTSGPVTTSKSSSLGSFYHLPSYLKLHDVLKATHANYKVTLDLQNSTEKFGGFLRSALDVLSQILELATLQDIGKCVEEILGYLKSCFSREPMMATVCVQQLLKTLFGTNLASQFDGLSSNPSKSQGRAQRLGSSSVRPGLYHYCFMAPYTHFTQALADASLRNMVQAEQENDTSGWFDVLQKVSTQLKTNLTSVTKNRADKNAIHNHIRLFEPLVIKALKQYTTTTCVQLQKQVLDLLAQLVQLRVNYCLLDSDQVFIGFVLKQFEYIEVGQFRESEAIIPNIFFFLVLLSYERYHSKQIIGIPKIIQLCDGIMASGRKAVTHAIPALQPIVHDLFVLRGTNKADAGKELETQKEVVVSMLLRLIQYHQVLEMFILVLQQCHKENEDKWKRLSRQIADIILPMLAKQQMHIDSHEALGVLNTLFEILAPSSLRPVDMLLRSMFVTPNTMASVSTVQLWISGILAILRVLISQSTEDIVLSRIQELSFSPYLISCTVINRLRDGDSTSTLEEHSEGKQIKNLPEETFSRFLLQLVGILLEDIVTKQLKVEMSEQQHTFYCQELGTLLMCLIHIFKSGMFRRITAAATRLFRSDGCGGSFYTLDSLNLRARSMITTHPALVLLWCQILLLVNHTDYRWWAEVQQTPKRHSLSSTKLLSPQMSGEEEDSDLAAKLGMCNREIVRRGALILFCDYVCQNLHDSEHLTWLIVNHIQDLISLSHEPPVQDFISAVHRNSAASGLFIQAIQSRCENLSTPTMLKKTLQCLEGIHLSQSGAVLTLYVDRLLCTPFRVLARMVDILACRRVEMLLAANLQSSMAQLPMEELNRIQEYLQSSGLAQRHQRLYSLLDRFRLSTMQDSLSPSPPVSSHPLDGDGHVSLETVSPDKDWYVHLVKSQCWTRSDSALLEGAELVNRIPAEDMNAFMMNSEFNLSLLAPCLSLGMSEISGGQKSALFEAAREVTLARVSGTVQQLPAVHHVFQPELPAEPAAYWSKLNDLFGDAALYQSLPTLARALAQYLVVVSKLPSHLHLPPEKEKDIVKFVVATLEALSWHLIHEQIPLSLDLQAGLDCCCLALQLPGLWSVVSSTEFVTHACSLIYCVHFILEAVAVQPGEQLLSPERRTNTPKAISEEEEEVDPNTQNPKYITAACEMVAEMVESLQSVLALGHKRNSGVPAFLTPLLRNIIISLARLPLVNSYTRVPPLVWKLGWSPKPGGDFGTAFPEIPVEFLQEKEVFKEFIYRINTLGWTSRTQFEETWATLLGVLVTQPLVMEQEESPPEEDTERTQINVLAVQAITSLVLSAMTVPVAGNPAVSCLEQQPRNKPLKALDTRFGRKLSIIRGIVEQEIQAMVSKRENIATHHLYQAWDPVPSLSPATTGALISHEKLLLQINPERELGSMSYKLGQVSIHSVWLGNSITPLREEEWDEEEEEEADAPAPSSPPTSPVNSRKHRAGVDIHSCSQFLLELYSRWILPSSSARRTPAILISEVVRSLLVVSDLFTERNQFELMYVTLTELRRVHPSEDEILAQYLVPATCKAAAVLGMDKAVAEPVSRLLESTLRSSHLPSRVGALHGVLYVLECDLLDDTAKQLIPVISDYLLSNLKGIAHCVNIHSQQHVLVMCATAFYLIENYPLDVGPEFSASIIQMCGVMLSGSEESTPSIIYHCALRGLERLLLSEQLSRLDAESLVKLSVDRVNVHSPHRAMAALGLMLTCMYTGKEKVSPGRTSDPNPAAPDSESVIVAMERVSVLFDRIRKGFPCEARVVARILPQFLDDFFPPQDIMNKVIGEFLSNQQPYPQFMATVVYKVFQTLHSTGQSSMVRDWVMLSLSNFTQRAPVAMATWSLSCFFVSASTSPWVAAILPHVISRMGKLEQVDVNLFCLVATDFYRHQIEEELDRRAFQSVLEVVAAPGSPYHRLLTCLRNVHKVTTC
For `COc1cccc(-c2csc3ncnc(Sc4nnnn4C)c23)c1`, the Potency is 7.94 µM (active).
With `Cc1ccccc1-c1csc2ncnc(Sc3nnnn3C)c12` the figure was 63.1 µM (active); with `COc1ccccc1-c1csc2ncnc(Sc3nnnn3C)c12`, 79.4 µM (active); with `Cn1nnnc1Sc1ncnc2scc(-c3ccccc3)c12`, 8.68 µM.
The result for `Cn1nnnc1Sc1ncnc2scc(-c3ccccc3F)c12` reads 12.6 µM (active).
Turning to `Cn1nnnc1Sc1ncnc2scc(-c3ccc(Cl)cc3)c12`, the Potency was 15.8 µM (active).
Take `COc1ccc(-c2csc3ncnc(Sc4nnnn4C)c23)cc1`: the Potency is 12.6 µM (active).
For `Cc1ccc(-c2csc3ncnc(Sc4nnnn4C)c23)cc1`, the Potency was 15.8 µM (active).
As for `Cc1cccc(-c2csc3ncnc(Sc4nnnn4C)c23)c1`, the Potency was 15.8 µM (active).
With `Cn1nnnc1Sc1ncnc2scc(-c3ccccc3C(F)(F)F)c12` the figure was 25.1 µM (active).
In the case of `Cn1nnnc1Sc1ncnc2scc(-c3cccc(F)c3)c12`, the Potency was 7.94 µM (active).

For the origin of these results see ChEMBL document CHEMBL1201862, “PubChem BioAssay data set” (2004).
